Only some compounds are listed: those with a hit (about 9.2% of all), similar ones and a draw of the others.
Rab9 promoter act = qHTS Assay for Rab9 Promoter Activators | Huh7 Rab9 promoter-luciferase reporter, luminescence, 24 h | Potency, µM (highest dose often 9.22 µM), for the others: at the top dose activation, negative = inhibition, hits mostly activators | actives 2.8% (n = 320,000); note: % of control where 0% means no effect; nearly all actives have a fitted effect of over 60% in size
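Cell-based reporter: Huh7 stable for Rab9 promoter-driven luciferase, plated in reduced-serum medium with 10% FBS at 1500 cells/well, compound-treated 24 h at 37 °C, luminescence read after 10 min reagent.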
FLuc modulator = qHTS profiling assay for firefly luciferase inhibitor/activator using purifed enzyme and Km concentrations of substrates (counterscreen for miR-21 project); Luciferin 4-monooxygenase (Photinus pyralis), P08659; purified FLuc, Km substrates, luminescence inhibition; Potency, µM (series often up to 57.5 µM), for inactives: top-dose activity change, negative = inhibition, usual class: inhibitors; actives 6.9% (n = 360,000); AID 588342, 2011;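 note: plate controls were vehicle for no effect and reference inhibitor for full effect; nearly all actives have a fitted effect of over 55% in size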
Target sequence (P08659 whole entry, looked up): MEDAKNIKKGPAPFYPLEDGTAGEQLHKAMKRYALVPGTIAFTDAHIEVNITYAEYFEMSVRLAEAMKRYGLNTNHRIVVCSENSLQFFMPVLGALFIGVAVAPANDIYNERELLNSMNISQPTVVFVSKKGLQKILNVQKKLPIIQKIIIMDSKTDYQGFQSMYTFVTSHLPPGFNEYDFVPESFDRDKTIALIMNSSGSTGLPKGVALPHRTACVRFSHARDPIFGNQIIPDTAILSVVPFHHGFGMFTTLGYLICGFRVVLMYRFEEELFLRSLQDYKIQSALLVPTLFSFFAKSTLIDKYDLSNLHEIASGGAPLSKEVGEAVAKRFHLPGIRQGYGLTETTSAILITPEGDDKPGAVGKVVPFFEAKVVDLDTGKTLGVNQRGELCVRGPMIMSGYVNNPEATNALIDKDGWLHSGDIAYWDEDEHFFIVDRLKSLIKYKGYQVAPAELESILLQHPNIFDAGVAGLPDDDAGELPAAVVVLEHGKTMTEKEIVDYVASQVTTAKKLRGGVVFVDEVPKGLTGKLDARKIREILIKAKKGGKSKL
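Purified P. pyralis luciferase, 10 nM final, with Km-level 10 uM D-luciferin and 10 uM ATP in 50 mM Tris acetate pH 7.5, 10 mM Mg acetate, 0.01% Tween-20, 0.05% BSA; 6-point qHTS titration about 60 µM downward; luminescence read.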
NPC1 prom act = qHTS Assay for NPC1 Promoter Activators; Huh7 NPC1 promoter luciferase reporter, 24 h; Potency, µM (titrated, usually from 9.22 µM), without a hit: at the highest dose activation, usual class: activators; actives 2.4% (n = 320,000); AID 485313, 2010; note: % of control where 0% means no effect; nearly all actives have a fitted effect of over 60% in size
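Luciferase expression driven by the NPC1 promoter was measured in stably transfected Huh7 cells after a 24 h compound incubation, using a luciferase reagent and a luminescence read.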
ELG1 repair inh = qHTS screen for small molecules that inhibit ELG1-dependent DNA repair in human embryonic kidney (HEK293T) cells expressing luciferase-tagged ELG1; HEK293T ELG1-luciferase reporter, luminescence, 16 h; DNA damage induced by 5-fluorouridine; Potency, µM (top dose mostly 46.1 µM), inactives show at the top dose activity change, negative = inhibition, most hits filed as inhibitors; actives 2.3% (n = 330,000); AID 504467, 2011; note: % is set by controls: 0 for no effect and ±100 for the full control effect; nearly all actives have a fitted effect of over 55% in size
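Quantitative HTS, concentration-response format. 2,000 cells/well co-treated with 5-fluorouridine and compound, 16 hr in 5% CO2 at 37 °C; ONE-Glo luminescence read after 30 min.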
SMN2 splice enh = qHTS Assay for Enhancers of SMN2 Splice Variant Expression; AID 1458, 2008; actives 2.8% (n = 210,000); Potency, µM (series often up to 46.1 µM), for inactives: at the highest dose activity change, positive = activation, hits mostly activators; HEK293 SMN2-luciferase splicing reporter, luminescence, 30-36 h; note: % of control where 0% means no effect; nearly all actives have a fitted effect of over 55% in size
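HEK293 cells carry an SMN2 […]–luciferase reporter in which exon 7 inclusion puts luciferase in frame. Cells were plated 10-12 h before compound addition, then incubated 30-36 h at 37C. ONE-Glo luminescence was read; sodium butyrate at 4.5 mM final served as control.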
ELG1 genotoxic = qHTS screen for small molecules that induce genotoxicity in human embryonic kidney (HEK293T) cells expressing luciferase-tagged ELG1; HEK293T ELG1-luciferase reporter, luminescence, 16 h; Potency, µM (highest dose often 46 µM), without a hit: at the highest dose activity change, positive = activation, most hits filed as activators; actives 1.3% (n = 330,000); note: % of control where 0% means no effect; nearly all actives have a fitted effect of over 60% in size
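Luminescence read-out: rising ELG1-luciferase signal, reflecting elevated ELG1 protein under genetic stress, flags genotoxic compounds. Cells were treated for 16 hr at 37 °C before ONE-Glo detection.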
* hit, by the source's call; ? = inconclusive; . = not tested or not shown; [ ] = another dose, or the depositor's remark. Calls come from the whole dose curve; as a rule, active = well fitted curve in the direction sought with a large enough effect; inconclusive = small, poorly fitted or top-dose-only effect, or another doubt; inactive = no such curve, though single readings can be large; an effect the other way counts as inactive or inconclusive. Potency is the fitted concentration of half-maximal effect.

SMILES	Rab9 promoter act	FLuc modulator	NPC1 prom act	ELG1 repair inh	SMN2 splice enh	ELG1 genotoxic
C/C(=N/NC(=O)c1cc(C(C)C)[nH]n1)c1cccs1	0.5µM*	5.4µM*	0.4µM*	?	11µM*	?
Fc1ccc(-c2cc(-c3cccs3)cc(-c3ccccc3)n2)cc1	-8%	-5%	0%	?	.	-2%
Nc1ccc(C#Cc2ccccc2)cc1	30%	15µM*	22%	?	24%	?
Cc1cc(C2=NNC(=NC3CC3)SC2)c(C)n1-c1c(C)n(C)n(-c2ccccc2)c1=O	-12%	-6%	6%	15%	-4%	-3%
Cc1nc2cc(NC(=O)Nc3ccccc3Cl)ccc2n1C	0.89µM*	0.38µM*	0.089µM*	?	.	0.92µM*
COc1ccc(C(=O)Nc2ccccc2C(=O)N/N=C/c2ccccn2)cc1OC	-14%	0.85µM*	-8%	?	.	21µM*
NC(=O)c1ccc(NC(=O)CS(=O)(=O)c2cn(CC(=O)N3CCCCC3)c3ccccc23)cc1	6%	-2%	1%	15%	.	5%
CN(C)c1ccc(/C=N/N=C2/SC(CC(=O)O)C(=O)N2c2ccc(O)cc2)cc1 (stereo unspecified)	26%	?	-1%	17%	-7%	0%
Cc1ccc(-n2nc(CO)c(C(=O)NCc3ccccn3)n2)cc1C	.	?	.	.	-5%	.
Cc1ccc(NC(=O)c2ccc3c(=O)n4c(nc3c2)CCC4)cc1F	2.5µM*	.	3.2µM*	?	.	?
Cc1ccc(S(=O)(=O)NCc2ccccc2)cc1C(=O)NCCc1ccc(S(N)(=O)=O)cc1	1%	3%	-3%	0%	.	0%
CCN1C(=O)/C(=C2\C=Cc3cc(C)ccc3N2CC)OC1=S	5%	-14%	1%	29%	6%	9%
CCOc1ccc(C(=O)Nc2ccc(C(=O)OCc3cc(=O)n4nc(CC)sc4n3)cc2)cc1	.	-8%	.	.	.	.
CC1CCc2c(sc(NC(=O)c3ccc(-c4ccccc4[N+](=O)[O-])o3)c2C#N)C1 (stereo unspecified)	14%	11µM*	4%	5%	-10%	-4%
O=C(c1cc2ccccc2oc1=O)N(Cc1ccco1)C1CCS(=O)(=O)C1 (stereo unspecified)	?	15µM*	?	?	-7%	18µM*
O=C(CSc1nnc2ccc(-c3cccnc3)nn12)Nc1ccccc1F	2%	0%	-1%	2%	.	2%
Cc1cc(/C=C(\C#N)C(=O)Nc2ccccc2)c(C)n1-c1cccnc1	2.8µM*	1.5µM*	?	?	5.6µM*	13%
Cc1cc(C)cc(OCC(=O)Nc2cccc(-c3nc4ncccc4o3)c2)c1	5%	?	2%	12µM*	1%	-16%
Cc1csc(NC(=O)COc2ccc3c(c2)CCC3)n1	3.5µM*	12µM*	?	?	.	?
CCOC(=O)c1cc(-c2ccco2)nc2c1c(C)nn2CCC#N	-2%	0%	5%	?	-13%	-11%
O=C(NC(=S)Nc1ccc2ncccc2c1)c1ccccc1	2.2µM*	?	2.8µM*	?	?	?
N#Cc1ccc(OCC(=O)NCCCn2ccnc2)cc1	.	.	.	18%	.	1%
COc1ccc(CNC(=O)c2ccc(N(C)S(=O)(=O)c3ccc(C)cc3)cc2)cc1	1%	1%	0%	21µM*	.	-3%
COCCN(C(=O)CCCc1nc2ccccc2s1)c1c(N)n(CC(C)C)c(=O)[nH]c1=O	-2%	0%	7%	27%	.	-2%
COc1ccccc1NS(=O)(=O)c1ccc(C)c(NC(=O)C2CCCO2)c1 (stereo unspecified)	-2%	4%	-2%	26%	.	-1%
SMILES	Rab9 promoter act	FLuc modulator	NPC1 prom act	ELG1 repair inh	SMN2 splice enh	ELG1 genotoxic
COc1ccc(OCCn2c(=O)sc3ccccc32)cc1	?	19µM*	?	?	?	?
COc1ccc2c(c1)[nH]c1c(=O)n(Cc3ccco3)cnc12	?	-14%	?	?	?	18µM*
CC(=O)Nc1cccc(/C(C)=N/NC(=O)c2ccc3c(c2)OCO3)c1	?	6µM*	28%	?	11µM*	?
COc1ccccc1C=NNC(=O)c1ccccc1OCCOc1ccccc1	.	.	.	?	.	-6%
O=C1Nc2ccccc2SC1c1ccccc1 (stereo unspecified)	-2%	-1%	1%	8%	.	0%
CC(C)CC(NC(=O)OCC1c2ccccc2-c2ccccc21)C(=O)O (stereo unspecified)	.	.	.	.	13µM*	.
Nc1nonc1C(=O)N/N=C/c1cccc([N+](=O)[O-])c1	-6%	12µM*	-2%	21%	7%	1%
COCCNC(=O)CCc1nnc2ccc(N3CCC(C)CC3)nn12	2%	0%	-7%	8%	.	1%
CCOc1ccc(NC(=O)c2ccc(CC)s2)c([N+](=O)[O-])c1	2.2µM*	-5%	?	?	.	?
Cc1cc(C)c(C#N)c(SCC(=O)Nc2ccc3c(c2)OCO3)n1	?	-10%	?	?	16µM*	16µM*
CC(=O)c1ccc(NC(=O)Nc2ccc3c(c2)nc(C)n3C)cc1	3.2µM*	19µM*	?	?	?	?
Cc1ccc2c(COC(=O)c3n[nH]c4ccccc34)cc(=O)oc2c1	12%	5.4µM*	?	?	.	4.6µM*
O=C(c1ccccc1)N1CCN(c2ccc(N3CCOCC3)nn2)CC1	-4%	4%	1%	7%	.	0%
CC(C)c1ccc(-c2csc3ncnc(N4CCN(C)CC4)c23)cc1	-1%	0%	4%	12µM*	.	-13%
Cc1cc(N=Nc2c(O)c3ccccc3[nH]c2=O)ccc1N=Nc1ccc(C(=O)N(C)C)cc1	?	?	?	?	.	17%
CCOC(=O)C1=C(C)NC(C)=C(C(=O)OCC)C1c1sccc1C	0%	3%	-2%	-17%	-12%	-2%
CS(=O)(=O)c1ccc2nc(NC(=O)c3ccc(NS(=O)(=O)c4ccc(F)c(F)c4)cc3)sc2c1	-2%	?	8%	?	.	-7%

Source: PubChem
